Data as given in the supplement of paper PMC7411054.
Counter-ions that a name gives are not always drawn.

Columns and labels:
Conditions in all cases: treatment time: 24 h
A549-ACTB-RAB5A [1] = experiment: lowest phenotypically active concentration; higher = less potent
Summary of the method: (§1)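 Cells from fifteen gene-edited reporter lines (A549, HepG2 and WPMY1) were treated for 24 h at 0.3, 1, 3 or 9 µM and imaged live, four wells per condition. Features were normalised per well to solvent control wells. A condition deviated if ≥3 of 4 wells passed the 95th percentile of control Euclidean distances and was reproducible if its median replicate Pearson correlation beat the 95th percentile of non-replicates; phenotypic activity needed both.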

HepG2-ACTB-RAB5A [2] = experiment: as above
Summary of the method: as §1

A549-ACTB-RAB5A [3] = experiment: phenotypically active (imaging signature differs from DMSO and reproducible) at any of 0.3-9 uM (binary (1 = active, 0 = inactive)); higher = active
Summary of the method: as §1

A549-CANX-COX4 = experiment: as above
Summary of the method: as §1

A549-GM130-SQSTM1 [4] = experiment: as above
Summary of the method: as §1

A549-TP53BP1-CLTA = experiment: as above
Summary of the method: as §1

A549-TUBA1B-RELA [5] = experiment: as above
Summary of the method: as §1

HepG2-ACTB-RAB5A [6] = experiment: as above
Summary of the method: as §1

HepG2-CANX-COX4 = experiment: as above
Summary of the method: as §1

HepG2-GM130-SQSTM1 = experiment: as above
Summary of the method: as §1

HepG2-TP53BP1-CLTA = experiment: as above
Summary of the method: as §1

HepG2-TUBA1B-RELA = experiment: as above
Summary of the method: as §1

WPMY1-ACTB-RAB5A = experiment: as above
Summary of the method: as §1

WPMY1-CANX-COX4 = experiment: as above
Summary of the method: as §1

WPMY1-GM130-SQSTM1 [7] = experiment: as above
Summary of the method: as §1

WPMY1-TP53BP1-CLTA = experiment: as above
Summary of the method: as §1

WPMY1-TUBA1B-RELA = experiment: as above
Summary of the method: as §1

A549-TUBA1B-RELA [8] = experiment: lowest phenotypically active concentration; higher = less potent
Summary of the method: as §1

WPMY1-GM130-SQSTM1 [9] = experiment: as above
Summary of the method: as §1

A549-GM130-SQSTM1 [10] = experiment: as above
Summary of the method: as §1

Row | SMILES | lowest phenotypically active concentration (A549-ACTB-RAB5A [1]) [µM] | lowest phenotypically active concentration (HepG2-ACTB-RAB5A [2]) [µM] | phenotypically active (A549-ACTB-RAB5A [3]) | phenotypically active (A549-CANX-COX4) | phenotypically active (A549-GM130-SQSTM1 [4]) | phenotypically active (A549-TP53BP1-CLTA) | phenotypically active (A549-TUBA1B-RELA [5]) | phenotypically active (HepG2-ACTB-RAB5A [6]) | phenotypically active (HepG2-CANX-COX4) | phenotypically active (HepG2-GM130-SQSTM1) | phenotypically active (HepG2-TP53BP1-CLTA) | phenotypically active (HepG2-TUBA1B-RELA) | phenotypically active (WPMY1-ACTB-RAB5A) | phenotypically active (WPMY1-CANX-COX4) | phenotypically active (WPMY1-GM130-SQSTM1 [7]) | phenotypically active (WPMY1-TP53BP1-CLTA) | phenotypically active (WPMY1-TUBA1B-RELA) | lowest phenotypically active concentration (A549-TUBA1B-RELA [8]) [µM] | lowest phenotypically active concentration (WPMY1-GM130-SQSTM1 [9]) [µM] | lowest phenotypically active concentration (A549-GM130-SQSTM1 [10]) [µM]
1 | O=C(CCCCCCC(=O)NO)NO | 9 | 9 | 1 (active) | 0 (inactive) | 0 (inactive) | 0 (inactive) | 0 (inactive) | 1 (active) | 0 (inactive) | 0 (inactive) | 0 (inactive) | 0 (inactive) | 0 (inactive) | 0 (inactive) | 0 (inactive) | 0 (inactive) | 0 (inactive) | – | – | –
2 | O=C(/C=C/c1ccc2ccccc2n1)c1ccncc1 | 9 | 3 | 1 (active) | 0 (inactive) | 0 (inactive) | 0 (inactive) | 1 (active) | 1 (active) | 0 (inactive) | 1 (active) | 0 (inactive) | 1 (active) | 1 (active) | 0 (inactive) | 1 (active) | 1 (active) | 1 (active) | 9 | 9 | –
3 | COc1ccccc1C(=O)Nc1cc2c(cc1N1CCCC1)n(C)c(=O)n2C | 9 | – | 1 (active) | 0 (inactive) | 1 (active) | 0 (inactive) | 0 (inactive) | 0 (inactive) | 0 (inactive) | 0 (inactive) | 0 (inactive) | 0 (inactive) | 1 (active) | 0 (inactive) | 1 (active) | 0 (inactive) | 0 (inactive) | – | 9 | 9
4 | COc1ccc(CCc2nc3cc(-c4c(C)noc4C)ccc3n2C[C@H](C)N2CCOCC2)cc1Cl | 3 | 3 | 1 (active) | 0 (inactive) | 0 (inactive) | 0 (inactive) | 0 (inactive) | 1 (active) | 1 (active) | 1 (active) | 1 (active) | 1 (active) | 1 (active) | 0 (inactive) | 1 (active) | 0 (inactive) | 1 (active) | – | 9 | –
5 | O=C(Nc1ccc(CN2CCOCC2)cc1)c1ccc(-c2cccc(Cl)c2)o1 | 9 | – | 1 (active) | 0 (inactive) | 0 (inactive) | 0 (inactive) | 1 (active) | 0 (inactive) | 0 (inactive) | 0 (inactive) | 0 (inactive) | 1 (active) | 0 (inactive) | 0 (inactive) | 0 (inactive) | 0 (inactive) | 0 (inactive) | 9 | – | –
6 | O=C(Nc1ccncc1)c1cc([N+](=O)[O-])ccc1Cl | 3 | 9 | 1 (active) | 0 (inactive) | 0 (inactive) | 1 (active) | 1 (active) | 1 (active) | 1 (active) | 1 (active) | 1 (active) | 1 (active) | 0 (inactive) | 1 (active) | 1 (active) | 0 (inactive) | 1 (active) | 9 | 9 | –
7 | COc1cc(OC)c2c(=O)[nH]c(-c3cc(C)c(OCCO)c(C)c3)nc2c1 [apabetalone] | 9 | 9 | 1 (active) | 0 (inactive) | 1 (active) | 0 (inactive) | 0 (inactive) | 1 (active) | 1 (active) | 1 (active) | 0 (inactive) | 0 (inactive) | 0 (inactive) | 0 (inactive) | 0 (inactive) | 1 (active) | 1 (active) | – | – | 9
8 | CNC(=O)c1cc(Oc2ccc(NC(=O)Nc3ccc(Cl)c(C(F)(F)F)c3)c(F)c2)ccn1 [regorafenib] | 9 | 3 | 1 (active) | 0 (inactive) | 0 (inactive) | 1 (active) | 0 (inactive) | 1 (active) | 1 (active) | 1 (active) | 1 (active) | 1 (active) | 0 (inactive) | 0 (inactive) | 0 (inactive) | 1 (active) | 0 (inactive) | – | – | –
9 | Cc1ccc(S(=O)(=O)c2ccc([N+](=O)[O-])o2)cc1 | 3 | 9 | 1 (active) | 0 (inactive) | 1 (active) | 0 (inactive) | 0 (inactive) | 1 (active) | 0 (inactive) | 1 (active) | 0 (inactive) | 1 (active) | 1 (active) | 1 (active) | 1 (active) | 1 (active) | 1 (active) | – | 3 | 3
10 | CC1CNCCN1S(=O)(=O)c1cccc2cnccc12 (stereo not drawn) [H-7 dihydrochloride] | 9 | – | 1 (active) | 0 (inactive) | 1 (active) | 0 (inactive) | 0 (inactive) | 0 (inactive) | 1 (active) | 1 (active) | 0 (inactive) | 1 (active) | 1 (active) | 1 (active) | 1 (active) | 0 (inactive) | 1 (active) | – | 9 | 9
11 | CC1(CN2CCC(n3c(=O)[nH]c4ccccc43)CC2)OCc2ccccc2-n2cccc21 (stereo not drawn) | 9 | – | 1 (active) | 0 (inactive) | 0 (inactive) | 0 (inactive) | 1 (active) | 0 (inactive) | 0 (inactive) | 0 (inactive) | 0 (inactive) | 0 (inactive) | 0 (inactive) | 0 (inactive) | 1 (active) | 0 (inactive) | 0 (inactive) | 9 | 3 | –
